# Rows were chosen to be rich in hits. Some 12% of all compounds tested hit in one or more screens of this group.
# NS1 function inh – qHTS Assay for Inhibitors of Influenza NS1 Protein Function | AID 2326, 2010 | Potency, µM (doses to about 46.1 µM) | 270,000 tested, 0.4% active; also: actives are rising curves; nearly all actives have a fitted effect of over 50% in size
#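 Growth recovery, yeast-based: influenza A NS1 expressed in S. cerevisiae causes slow growth, and suppressors are detected by OD600. The parent strain without NS1 is used as positive control.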
# SARS PLpro yeast – qHTS of Yeast-based Assay for SARS-CoV PLP; S. cerevisiae expressing SARS-CoV PLpro, growth rescue; Potency, µM (titrated, usually from 32.9 µM), actives largely listed as activators; 330,000 tested, 0.19% active; AID 485353, 2010; also: nearly all actives have a fitted effect of over 55% in size
# Cycloheximide cs – Cycloheximide Counterscreen for Small Molecule Inhibitors of Shiga Toxin | AID 2314, 2010 | max response, % | cell reporter, cycloheximide protein synthesis inhibition counterscreen | 300,000 tested, 12% active; in the data active = max response mostly above about 13%, no sharp cut-off; inactive = mostly below about 14%; also: read at 38.3 µM for the half of the compounds with a filed dose
# Shiga toxin inh – A qHTS for Small Molecule Inhibitors of Shiga Toxin; Vero cells, Shiga toxin protein synthesis inhibition reporter; inhibition, % at 38.7 µM; 290,000 tested, 9.2% active; in the data active = inhibition mostly above about 28%, no sharp cut-off; inactive = mostly below about 43%
# Hits are given with their value; n = inactive; u = inconclusive; x = not tested or not shown; [ ] = dose if it differs, or a comment. Unless noted, calls follow the shape of the full dose curve.
SMILES,NS1 function inh,SARS PLpro yeast,Cycloheximide cs,Shiga toxin inh
COc1cccc(CNS(=O)(=O)c2c(C)[nH]c(C)c2C(=O)N2CCCCC2)c1,n,n,n,n
CN(CC(=O)NCCc1ccccc1)Cc1ccco1,n,n,32.3,98.8
O=C(OCC(=O)N1CCC(Cc2ccccc2)CC1)c1ccccc1,x,n,55,79
Clc1cccc(-c2ccc(C3Nc4cccc5cccc(c45)N3)o2)c1,x,n,x,x
O=C(NCC(=O)N(c1ccc(F)cc1)C(C(=O)NC1CCCCC1)c1ccncc1)c1ccco1 (stereo not given),n,n,n,n
CCOC(=O)c1c(-c2ccccc2)cn2c(C)cc(C)nc12,n,n,35.0,70.7
CC(C)c1ccccc1OCC(O)CN1CCN(S(=O)(=O)c2ccc([N+](=O)[O-])cc2)CC1 (stereo not given),n,n,n,n
CC(C)CSC1=NSC2=NC(=O)/C(=C\c3ccccc3)C(=N)N12,x,n,38,77
CCCCN(C(=O)NC(=O)C1=C(N2CCOCC2)/C(=C/c2ccccc2)CC1)S(C)(=O)=O,n,n,n,n
CCC(Oc1ccccc1)C(=O)N1CCC(C(N)=O)CC1 (stereo not given),n,n,18.4,42.3
Cc1ccc([N+](=O)[O-])cc1NC(=O)c1cccs1,n,n,n,n
O=C(NCC(F)(F)F)Nc1cccnc1,n,n,n,n
c1ccc(-n2ncc3c(NCCN4CCOCC4)ncnc32)cc1,n,n,22.0,71.9
O=C(NCc1cccs1)c1ccc(N2CCCC2=O)cc1,n,n,36,53
O=C1c2ccccc2NC2(CCCCC2)N1c1ccc(O)cc1,n,n,13.7,n
CC(=O)c1c(C)oc2c1cc(O)c1ccccc12,n,n,19.8,n
O=C(CN1CCCC1)Nc1ccc(NC(=O)Nc2ccccc2)cc1,n,n,39,54
CC(=O)c1ccc(N2C(=O)[C@@H]3[C@H](C2=O)[C@H]2c4ccccc4C=NN2[C@@H]3C(C)=O)cc1,n,n,10,n
CC(CC(=O)NCc1ccc(Cl)cc1)S(=O)(=O)c1ccc2c(c1)NC(=O)CO2 (stereo not given),n,u,n,n
CC(C)OCCCN1CN(S(=O)(=O)c2cccc(Cl)c2)c2nc3ccccc3nc21,n,n,22.5,37.7
Cc1cc2nc3ccc(=[N+](C)C)cc-3sc2cc1N,n,n,36,48
Cc1cn2c(=O)c(C(=O)N3CCN(c4ccccc4)CC3)cnc2s1,x,n,x,x
Nc1ncnc2c([C@@H]3O[C@@H](CO)[C@H](O)[C@@H]3O)nsc12,n,x,x,x
O=C(c1ccccc1)N1CCC(=O)N1c1ccccc1,n,n,n,n
Cc1cc(=O)oc2cc(NC(=O)CCC(=O)O)ccc12,n,n,n,n
SMILES,NS1 function inh,SARS PLpro yeast,Cycloheximide cs,Shiga toxin inh
Clc1ccc(NCc2ccsc2)cc1,n,n,13.1,26.9
COC(=O)c1ccc(-c2n[nH]c(=O)c3ccccc23)cc1,n,n,n,n
COc1cccc(Cn2c(C3CC3)nc3ccc(NC(=O)c4ccco4)cc3c2=O)c1,n,n,n,n
Cc1cccc(N2CCN(C3=NC(=O)C(Cc4ccccc4)S3)CC2)c1 (stereo not given),n,n,n,n
CCOC(=O)c1ccc(NC(=O)C2CC(=O)N=C(N)S2)cc1 (stereo not given),n,n,n,n
C/C(CC(=O)N1CCN(C=O)CC1)=N\NC(=O)c1cccc([N+](=O)[O-])c1,n,n,n,n
Nc1nc(N2CCN(c3ccccn3)CC2)nc2ccccc12,n,n,43,89
O=c1c2ccccc2cnn1Cc1ccc(Cl)c(Cl)c1,n,n,n,n
Cc1ccc2nc(NC(=O)C3CCN(S(=O)(=O)c4cccc5nsnc45)CC3)sc2c1,n,n,n,n
COc1ccc(S(=O)(=O)N2CCN(Cc3cccs3)CC2)cc1OC,x,n,x,x
c1cnc2nc(CSc3ncn[nH]3)cn2c1,x,n,n,n
NNc1n[nH]c(=S)n1N,n,n,40,63
CC(C)CNc1oc(-c2ccc(F)cc2)nc1C#N,n,n,16,40
O=C(CN1C(=O)NC(c2ccc(F)cc2)C1=O)NC1CCCCC1 (stereo not given),x,n,x,x
O=C1NC2=C(C(=O)CCC2)C(c2ccccc2Cl)N1 (stereo not given),n,n,n,n
CC(=O)Nc1cccc(Oc2cnc3ccccc3n2)c1,n,n,17,46
COC(=O)CCCC(=O)N1CCC(n2nccc2NC(=O)CCOc2ccccc2)CC1,n,n,21,n
CC1=CCC2C(=O)N(c3ccc4ccccc4n3)C(=O)C2C1 (stereo not given),n,n,9.4,n
C(=N\N1CCN(Cc2ccccc2)CC1)/c1cccs1,n,n,41,45
CCN1CCN(C(=O)c2cc3c(=O)n(C)c4ccccc4c3n2C)CC1,n,n,n,n
Clc1ccc(CSc2ccc(-c3ccccn3)nn2)cc1,x,n,n,n
Cc1ccc(NC(=O)Nc2cc(C(F)(F)F)c[nH]c2=O)cc1,n,n,n,n
COC(=O)c1sccc1NC(=S)Nc1ccc(F)cc1,n,n,n,n
CCOc1ccccc1NC(=O)COC(=O)c1c(CC)noc1C,x,n,x,x
CC(=O)c1cccc(NC(=O)c2cc3nc(C)cc(C)n3n2)c1,n,n,27,53
SMILES,NS1 function inh,SARS PLpro yeast,Cycloheximide cs,Shiga toxin inh
CC(C)NC(=S)N/N=C/c1c[nH]c2ccccc12,n,n,17.5,29.1
O=c1ccc2ccc(OCCOc3cccc(Cl)c3)cc2o1,n,n,24,66
COc1ccc(OC)c(NC(=O)Nc2cc(C(=O)O)ccc2C)c1,x,n,n,n
O=C(NCCc1ccc(Cl)cc1)Nc1ccc(Cl)cc1,n,n,n,43
COc1ccc(C)cc1COC(=O)c1[nH]c(C)c(C(C)=O)c1C,n,n,n,n
Cc1ccc(C(=O)NNc2c3ccccc3nc3ccccc23)cc1,n,n,41.4,85.1
Cc1nn(-c2ccccc2Cl)c(Cl)c1/C=N/Nc1cccc(C(=O)O)c1,n,n,64,70
Cc1ccc(C(=O)CNc2cccc(Cl)c2)cc1,n,n,n,n
O=C(O)c1ccc(N/N=C/C=C/c2ccccc2)cc1,n,n,42,55
CCCCOc1ccc(/C(N)=N/O)cc1,n,n,43,82
Cc1ccnc2nc(C(=O)Nc3nnc(CC(C)C)s3)nn12,n,n,n,n
O=C(NCc1ccccc1F)Nc1ccc([N+](=O)[O-])cc1,x,n,n,35.2
Cc1cc(NC(=O)COC(=O)c2n[nH]c3ccccc23)no1,n,n,19.6,n
CN(C(=O)CCc1nc(-c2ccccc2F)no1)c1ccccc1,n,n,41.4,98.3
N#Cc1nc(-c2ccccc2F)oc1NCCc1ccccc1,n,n,41.0,n
O=C1CC2C(CC(OC(=O)c3ccc(-c4ccccc4)cc3)C2CO)O1 (stereo not given),n,n,30,49

# Screens deposited in PubChem BioAssay by National Center for Advancing Translational Sciences (NCATS).
